Bioassay records (PubChem BioAssay)
A selection: hits, their analogues and other compounds. The true share with any hit is near 1.7%.
Measles CPE: compounds protecting cells from measles virus cytopathic effect, primary screen, measles RdRp inhibitor project, single point, MLSMR library, absorbance | Measles virus-infected cells, CPE protection | protection (pct of control), % at 4 µM | hit rate 1.5% among 140,000; in the data active means protection mostly above about 24%, no sharp cut-off; inactive means mostly below about 26%
PTPN22 act: LYP phosphatase activators, primary screen, biochemical, DiFMUP fluorescence, 2 µM | Tyrosine-protein phosphatase non-receptor type 22 (Homo sapiens), Q9Y2R2 | recombinant LYP; 0 = plate median, 100 = signal doubled | activation, % at 2 µM | hit rate 0.11% among 96,000 | AID 697, 2007;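 active means activation at 2 µM above a set limit, the mean plus 5 SD, cut at about 37% in these data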
LYP inh 2: PTPN22 phosphatase inhibitors, primary screen, biochemical, DiFMUP fluorescence, 2 µM; Tyrosine-protein phosphatase non-receptor type 22 (Homo sapiens), Q9Y2R2; recombinant LYP catalytic domain; inhibition, % at 2 µM; hit rate 0.21% among 96,000; AID 640, 2007;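 active means inhibition at 2 µM at or above a set limit, the screen mean plus 3 SD, cut at about 24% in these data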
Each line names hits and unclear results; the compound was inactive in the other large screens.

CN(C)C(=O)CSc1nnc2sc3ccccc3n12	none (no result: Measles CPE)
Cn1c(=O)[nH]c(=O)c2c1nc(N1CCCCCC1)n2CCN1CCCCCC1	Measles CPE 38.6
C=CCNC(=S)Nc1ccc(F)cc1F	none (no result: PTPN22 act, LYP inh 2)
O=C(Cc1sc(-c2ccccc2)nc1-c1ccccc1)Nc1ccccc1	none
COc1cccc(C(=O)CSc2nnc(CNS(C)(=O)=O)n2-c2ccc(C)cc2)c1	none
COc1ccc(C(C)=O)cc1CSCCC#N	none
c1ccc(C2=Nn3c(nnc3-c3cc(-c4ccccc4)n[nH]3)SC2)cc1	none
CN(C)Cc1ccccc1Cc1ccccc1	Measles CPE 38 (no result: PTPN22 act, LYP inh 2)
CCOc1nc(C#N)nc(N2CCCCC2)n1	Measles CPE 36.4 (no result: PTPN22 act, LYP inh 2)
O=C(Cc1coc2ccc3ccccc3c12)Nc1nnc(C2CC2)s1	Measles CPE 56
COc1ccccc1C(C)NC(=O)c1ccc(C)o1 (stereo not given)	none
O=C(Nc1ccc([N+](=O)[O-])cc1)Nc1ccc(OC(F)F)c(Cl)c1	none (no result: PTPN22 act, LYP inh 2)
N#Cc1c(SCC(N)=O)nc(-c2ccccc2)c2c1CCCC2	none
COc1cc(/C=N/Nc2cccc(C)c2)ccc1OC(=O)c1cccs1	none (no result: PTPN22 act, LYP inh 2)
CCOc1ccc(C(=O)NCC(C)CN(C)C)cc1OCC (stereo not given)	Measles CPE 30.6
COCCNC(=O)/C(C#N)=C/c1ccc(-c2ccc(OC)cc2[N+](=O)[O-])o1	none
Cc1cc(C2=NNC(=NC3CC3)SC2)c(C)n1-c1c(C)n(C)n(-c2ccccc2)c1=O	none (no result: PTPN22 act, LYP inh 2)
O=C(CCNc1n[nH]c(=O)[nH]c1=O)N1CCCCC1	none
COc1cccc(NC(=O)C(NCC(C)(C)CN(C)C)c2ccccc2)c1 (stereo not given)	Measles CPE 45.7
c1ccc2c(c1)oc1c(NCC3CCCO3)ncnc12 (stereo not given)	none
COc1ccc(-c2nc(C#N)c(NCc3cccnc3)o2)cc1OC	none
O=C(CSc1ccccc1C(=O)O)NCc1ccc(Cl)cc1	Measles CPE 40 (no result: PTPN22 act, LYP inh 2)
CN1CSC2=C(C#N)C(c3cccc(OCc4ccccc4)c3)CC(=O)N2C1 (stereo not given)	Measles CPE 63.0
O=C(Cc1ccccc1)Nc1nc(-c2cccs2)cs1	Measles CPE 62
CCNC(=S)N1CCC(NC(=O)C2CCCCC2)CC1	none
CCOc1c2ccc(C(=O)NCc3ccc(C(F)(F)F)cc3C(F)(F)F)cc2nn1C	none
Cn1ncc2c(Nc3ccc(-c4ccccc4)cc3)ncnc21	Measles CPE 75 (no result: PTPN22 act, LYP inh 2)
Cc1ccc(-n2c(C)cc(C3=NNC(=NC4CC4)SC3)c2C)cc1C	Measles CPE 74.0 (no result: PTPN22 act, LYP inh 2)
O=C(NCCOC(=O)c1ccc(C(=O)OCCNC(=O)c2cccnc2)s1)c1cccnc1	none
Cc1ccc([N+](=O)[O-])c(OCCN2CCCCCC2)c1	none (no result: PTPN22 act, LYP inh 2)
COc1cccc(NC(C(=O)Nc2cccc(C(C)=O)c2)c2ccccc2)c1 (stereo not given)	none (no result: PTPN22 act, LYP inh 2)
Cc1ccc(-c2nn(-c3ccccc3)c3[nH]c(=O)c(CNCc4ccccc4)cc23)cc1	none
COc1ccc(OCC(O)CN2CCN(c3ncccn3)CC2)cc1 (stereo not given)	none (no result: PTPN22 act, LYP inh 2)
CCOC(=O)c1ccc(NC(=O)Cn2nnc(-c3ccccc3F)n2)cc1	none (no result: PTPN22 act, LYP inh 2)
Cc1cc2c(c(=O)o1)C(C13C=CC(CC1)C3)C(C#N)=C(N)O2 (stereo not given)	Measles CPE 31
COc1ccc(CCNc2cc(-c3ccccc3)nc3ncnn23)cc1	none
CCN(CCNC(=O)C1CCCN(S(=O)(=O)CC)C1)c1ccccc1 (stereo not given)	none
COc1cc(C(=O)O)cc(OC)c1OCc1cc(C(=O)O)oc1C	none
C=CCn1c(C)cc(C(=O)COc2nncc3ccccc23)c1C	Measles CPE 46
O=C(Cc1ccccc1F)Nc1nc(-c2cccs2)cs1	Measles CPE 57
O=C(OCC(=O)N1CCN(C(=O)c2ccco2)CC1)C1=COCCO1	Measles CPE 23 (no result: PTPN22 act, LYP inh 2)
Cc1nc(SCC(N)=O)[nH]c(=O)c1Cc1ccc(OC(C)C)cc1	none
CNC(=O)c1nn(-c2ccc(C)cc2)ccc1=O	Measles CPE 43.0
Cc1cc(C)cc(-n2c3nc4ccccc4nc3c3c(=O)n(Cc4ccco4)cnc32)c1	LYP inh 2 38
O=C(Cc1c(O)c2ccccc2[nH]c1=O)NCc1cccc(F)c1	none (no result: PTPN22 act, LYP inh 2)
O=C1CCC(=O)N1c1ccccc1-c1ccccc1	none
Cc1cc(OCc2ccc(F)cc2)nc(-c2ccccc2O)n1	Measles CPE 32.5
O=C(CCN1C(=O)COc2ccccc21)NCCN1CCOCC1	none
Cc1nc(CCNC(=O)Cc2ccc(F)cc2)cs1	none
O=C(Cc1ccccc1)Nc1nnc(-c2cccs2)s1	none
O=S(=O)(NCc1cccnc1)c1cccc2cccnc12	none
CCCCOc1ccc(Cc2n[nH]c(=S)n2N)cc1	Measles CPE 39.5 (no result: PTPN22 act, LYP inh 2)
O=C1CCCN1CCCNS(=O)(=O)c1ccc(Cl)c(C(=O)N2CCOCC2)c1	none
O=C(Nc1ncc(Cc2cccc(Cl)c2)s1)c1cccs1	none
O=C(Nc1ccccc1)c1cccc(N2C(=O)CCC2=O)c1	none
CCN(CC)S(=O)(=O)c1ccc(N=NC2=C(O)CCCC2=O)cc1	Measles CPE 34 (no result: PTPN22 act, LYP inh 2)
O=C(CSc1cccc[n+]1[O-])Nc1cc(S(=O)(=O)N2CCOCC2)ccc1Cl	none (no result: PTPN22 act, LYP inh 2)
COCCNS(=O)(=O)c1ccccc1	none
O=C(c1ccc2c(c1)OCO2)N(c1ccccc1)C1C=CS(=O)(=O)C1 (stereo not given)	none
CCCn1c(N2CCN(C)CC2)nc2c1c(=O)[nH]c(=O)n2C	none
Cc1ccccc1OCc1nc(-c2ccc(NC(=O)c3cccs3)cc2)no1	none (no result: PTPN22 act, LYP inh 2)
Cc1ccc(S(=O)(=O)N2CCC(C(=O)Nc3ccccc3N3CCCCC3)CC2)cc1	Measles CPE 34.0
O=C(NCC1CCCO1)c1c(O)c2cccc3c2n(c1=O)CCC3 (stereo not given)	none
Cc1ccc(C(=O)Nc2nc3ccc(S(C)(=O)=O)cc3s2)s1	none
CC(/C=C1\SC(=S)N(NC(=O)c2ccc(O)cc2)C1=O)=C\c1ccccc1	none (no result: PTPN22 act, LYP inh 2)
CCOC(=O)c1ccc(NC(=S)N(CCCN2CCCCCC2)Cc2ccco2)cc1	Measles CPE 49 (no result: PTPN22 act, LYP inh 2)
Cc1ccc(-c2nnn(CCC(=O)Nc3ccc4c(c3)OCO4)n2)cc1	none
CCCS(=O)(=O)n1nc(-c2ccc(C)cc2)cc1N	none
Cn1c(-c2cccc(OCc3ccccc3)c2)nc2c1c(=O)[nH]c(=O)n2Cc1ccccc1	none
O=c1cc(-c2ccc(Cl)cc2)[nH][nH]1	Measles CPE 41
CCOC(=O)Cn1c(-c2nonc2NC(=O)c2ccccc2F)nc2ccccc21	Measles CPE 50
Cc1ccc(Cn2nnc3c(=O)[nH]c(C4CCCN(S(=O)(=O)c5ccccc5)C4)nc32)cc1 (stereo not given)	Measles CPE 45.5
CCC(=O)Nc1cc(-c2nn3c(C)nnc3s2)ccc1C	none
O=c1cc(O)c2c(=O)n(-c3ccccc3)c3c(c2o1)CCCCCC3	Measles CPE 35.8 (no result: PTPN22 act, LYP inh 2)
Brc1ccc(-c2csc(/N=C/N3CCOCC3)n2)cc1	none
CCC(C)Cn1c(S(=O)(=O)O)nc2ccccc21 (stereo not given)	Measles CPE 49.5
CC(C)=CC(=O)Nc1nnc(-c2ccccc2)s1	none
COc1ccc(N2CCN(c3ncccn3)CC2)cc1	Measles CPE 27.9
CCN1CCCC1CNC(=O)C1c2cc(OC)c(OC)cc2C(=O)N(C)C1c1cccnc1 (stereo not given)	none
COc1ccc(NC(=S)N(CCCN2CCN(C)CC2)Cc2cccs2)cc1	none (no result: PTPN22 act, LYP inh 2)
